Screening results (PubChem BioAssay)
The sample as a whole holds a higher share of hits than the screen did.
Mm-Cpn inhibitor = M. maripaludis TRiC chaperonin inhibition; actives 0.031% (n = 330,000); purified Mm-Cpn ATPase, ADP Transcreener TR-FRET; Potency, µM (series often up to 76.9 µM), for the others: top-dose activity, negative = inhibition, usual class: inhibitors; also: % is scaled to controls: 0 for no effect and ±100 for the full control effect; nearly all actives have a fitted effect of over 80% in size
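25 nM Mm-CPN + cpd, 10 min 37°C; + 10 uM ATP, 30 min 37°C; buffer 30 mM Tris pH 7.4, 100 mM KCl, 5 mM MgCl2, 1 mM DTT; Transcreener ADP HTRF detection 30 min RT.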
a7 integrin act = integrin-mediated muscular dystrophy alleviation activation | alpha7betagal myoblasts, beta-gal FDG fluorescence, 48 h | Potency, µM (top dose mostly 38.3 µM), for the others: at the highest dose activation, actives largely listed as activators | actives 0.064% (n = 350,000);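 also: 100% = response of the positive control SU9516; nearly all actives have a fitted effect of over 60% in size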
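Alpha7betagal+/- myoblasts (passage 13) were plated 16-24 hr, then exposed to compounds (1:260 dilution of DMSO stock) for 48 hours at 37C. After MPER lysis, β-galactosidase reporter activity was read as FDG fluorescence (ex 480/em 540) after 30 minutes.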
p53 reactivator = mutant p53 re-activation in reporter cells; H1299 p53-A138V BP100-luciferase reporter, luminescence, 24 h; Potency, µM (doses to about 92.2 µM), for inactives: top-dose activity change, positive = activation, actives largely listed as activators; actives 0.063% (n = 320,000); also: % of control where 0% means no effect; nearly all actives have a fitted effect of over 45% in size
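p53-null H1299 cells stably carrying temperature-sensitive p53-A138V and a BP100-luciferase reporter were pinned with compounds (4-point, 1:5 series) and held 24 hrs at 37 deg C. Luminescence was read 10 min after detection reagent.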
Eya2 phos inh = inhibitors of human Eya2 phosphatase activity; recombinant Eya2, OMFP fluorescence dephosphorylation (OMFP is methylfluorescein phosphate); actives 0.006% (n = 330,000); O00167; Potency, µM (doses to about 76.9 µM), inactives show top-dose activity, negative = inhibition, actives largely listed as inhibitors; also: % is scaled to controls: 0 for no effect and ±100 for the full control effect
Target sequence (O00167 whole entry, looked up): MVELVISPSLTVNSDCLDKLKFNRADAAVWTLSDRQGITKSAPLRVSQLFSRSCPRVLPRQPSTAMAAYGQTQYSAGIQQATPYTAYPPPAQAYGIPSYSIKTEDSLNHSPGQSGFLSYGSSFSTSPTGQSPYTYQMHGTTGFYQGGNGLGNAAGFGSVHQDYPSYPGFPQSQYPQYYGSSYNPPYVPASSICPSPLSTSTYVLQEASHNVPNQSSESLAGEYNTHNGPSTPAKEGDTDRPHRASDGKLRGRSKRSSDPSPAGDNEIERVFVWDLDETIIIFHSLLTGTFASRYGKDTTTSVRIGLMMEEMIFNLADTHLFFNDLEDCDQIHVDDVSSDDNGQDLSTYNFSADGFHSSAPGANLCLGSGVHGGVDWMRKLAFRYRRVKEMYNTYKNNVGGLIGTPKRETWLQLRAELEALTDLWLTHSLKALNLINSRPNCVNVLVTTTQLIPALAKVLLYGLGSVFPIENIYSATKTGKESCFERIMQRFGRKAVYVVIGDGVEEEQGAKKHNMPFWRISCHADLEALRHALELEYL
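Eya2 (0.2 uM) preincubated 10 min at ambient with compound, then OMFP substrate added at 50 uM; 10 min reaction in 50 mM HEPES pH 7.5, 50 mM NaCl, 5 uM MgCl2, 0.05% BSA, 1 mM DTT. Fluorescence read at Ex 485/Em 525 nm.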
USP2a block = inhibitors of human ubiquitin-specific protease USP2a; O75604; USP2 core, Ub-CHOP2 coupled fluorogenic reporter, 485/531; Potency, µM (highest dose often 38.3 µM), inactives show top-dose activity change, negative = inhibition, usual class: inhibitors; actives 0.01% (n = 330,000); AID 463254;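 also: plate controls were DMSO wells for no effect and full inhibition by NEM control for full effect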
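Deubiquitinase activity read as fluorescence (485/531 nm) after Ub-CHOP2 cleavage activates the enterokinase reporter on its substrate; USP2 core 10nM, Ub-CHOP2 and substrate 25nM each, 30min compound preincubation then 60min RT; data normalized to NEM, curves fitted.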
ClpP mod = qHTS Assay for Activators of ClpP; ATP-dependent Clp protease proteolytic subunit (Bacillus subtilis (strain 168)), P80244; purified B. subtilis ClpP, FRET peptide cleavage, 20 min; Potency, µM (doses to about 57.5 µM), for inactives: at the highest dose activity change, negative = active; actives 1.9% (n = 340,000); AID 651965, 2013; active = well fitted falling curve with a large enough effect; inconclusive = small, poorly fitted or top-dose-only effect; inactive = no such curve, though single readings can be large or run the other way; also: the source files actives as falling curves though it sought activators and does not explain the sign; nearly all actives have a fitted effect of over 65% in size
Target sequence (P80244 whole entry, looked up): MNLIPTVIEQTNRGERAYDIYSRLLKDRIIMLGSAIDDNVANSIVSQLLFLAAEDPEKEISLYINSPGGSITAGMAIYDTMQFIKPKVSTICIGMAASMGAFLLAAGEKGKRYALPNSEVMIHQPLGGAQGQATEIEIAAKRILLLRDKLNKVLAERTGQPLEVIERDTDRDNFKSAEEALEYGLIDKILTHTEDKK
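ClpP 10 microg/mL final, pH 8 Tris/KCl buffer with BSA, glycerol, Tween-20; compound pinned in; FRET-FV substrate; RT 20 min; Ex320/Em430; ΔFRET vs ADEP 5.8 microM, DMSO, no enzyme.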
* marks the source's active call; other numbers are inactive results; [ ] = dose if it differs, or a comment. Unless noted, calls follow the shape of the dose curve; as a rule, active = well fitted curve in the direction sought with a large enough effect; inconclusive = small, poorly fitted or top-dose-only effect, or another doubt; inactive = no such curve, though single readings can be large; an effect the other way counts as inactive or inconclusive. Potency is read from the fitted curve at half-maximal effect.

`COc1ccc(CC(=O)Nc2ccc(-c3nc4cc(C)ccc4o3)c(O)c2)cc1OC` gave Mm-Cpn inhibitor 0.5%, a7 integrin act inconclusive, p53 reactivator 20.2%, Eya2 phos inh -1.6%, USP2a block 0.7% and ClpP mod 35.5µM*.
For COc1ccc2cc(C(c3nnnn3C(C)(C)C)N3CCSCC3)c(=O)[nH]c2c1 (centres undefined) the results were Mm-Cpn inhibitor 0.3%, a7 integrin act 12.9%, p53 reactivator -10.6%, Eya2 phos inh -2.5%, USP2a block 0.1% and ClpP mod -6.5%.
Screening Cc1ccc(CSc2ncnc3c2cnn3-c2ccccc2)cc1 returned Mm-Cpn inhibitor 1.1%, a7 integrin act 25.6%, p53 reactivator 5.2%, Eya2 phos inh -2.4%, USP2a block 3.4% and ClpP mod 25.1µM*.
For CC(C)(C)c1cc(=O)n2c(C#N)c(C#N)nc2[nH]1 the results were Mm-Cpn inhibitor -4.2%, a7 integrin act 7.9%, p53 reactivator -9.7%, Eya2 phos inh 1.6%, USP2a block 0.7% and ClpP mod 28.2µM*.
For CCc1ccc(NC(=O)CN2C(=O)C3(SCC(=O)N3c3ccccc3)c3ccccc32)cc1 (centres undefined) the results were ClpP mod -1.9%.
Screening N#Cc1c(NC(=S)NC(=O)c2ccccc2)sc2c1CCN(CCc1ccccc1)C2 returned Mm-Cpn inhibitor -10.0%, p53 reactivator 13.9%, Eya2 phos inh 10.9% and USP2a block 6.0%.
Screening O=C(Oc1ccc(Cl)c2cccnc12)N1CCCCC1 returned Mm-Cpn inhibitor -5.0%, a7 integrin act -14.9%, p53 reactivator inconclusive, Eya2 phos inh -5.3%, USP2a block -0.2% and ClpP mod inconclusive.
`Cc1ccc(-c2nc(CS(=O)(=O)CC(=O)NCCc3ccccc3)c(C)o2)cc1` gave ClpP mod -7.8%.
Cc1ccc(C(=O)CC2(O)C(=O)N(Cc3ccc4c(c3)OCO4)c3ccccc32)cc1 (centres undefined) was read as Mm-Cpn inhibitor 0.9%, a7 integrin act 12.9%, p53 reactivator -4.8%, Eya2 phos inh -7.7%, USP2a block -3.0% and ClpP mod 15.8µM*.
`COc1cc(CNCc2c(C(=O)O)c(C)n(Cc3cccc(Cl)c3)c2C)cc(OC)c1OC` gave ClpP mod -5.4%.
`O=C(CN1CCOCC1)Nc1c2c(nc3ccccc13)N(Cc1ccccc1)CC2` gave Mm-Cpn inhibitor -2.4%, a7 integrin act -33.4%, p53 reactivator -6.1%, Eya2 phos inh -0.2%, USP2a block -5.2% and ClpP mod 22.4µM*.
`O=C(CSc1nnc(CCCN2C(=O)c3cccc4cccc(c34)C2=O)n1-c1ccccc1)N1CCN(CCO)CC1` gave Mm-Cpn inhibitor -0.1%, a7 integrin act -4.0%, p53 reactivator -3.3%, Eya2 phos inh 6.0%, USP2a block 1.7% and ClpP mod 14.1µM*.
COc1ccc(CCNC(=S)N2CCC(Cc3ccccc3)CC2)cc1OC was read as Mm-Cpn inhibitor 0.8%, a7 integrin act -15.8%, p53 reactivator 4.7%, Eya2 phos inh 2.9%, USP2a block -0.1% and ClpP mod 7.94µM*.
Screening CC(C)Oc1ccc(CNC(=O)Cn2c(-c3cccs3)cc3ccccc32)cc1 returned ClpP mod 35.5µM*.
`Cc1nn(C)c2c1c(C(F)(F)F)cc(=O)n2CC(=O)N1CCCCC1C` (centres undefined) gave ClpP mod 3.8%.
Screening N#Cc1cc(N)ccc1Sc1ccc(Cl)cc1 returned Mm-Cpn inhibitor -0.5%, a7 integrin act -28.1%, p53 reactivator -5.8%, Eya2 phos inh -9.5%, USP2a block 2.7% and ClpP mod 28.2µM*.
`O=C(COc1ccccc1)NCC(c1ccco1)N1CCN(c2ccccc2F)CC1` (centres undefined) gave Mm-Cpn inhibitor 2.4%, a7 integrin act -13.7%, p53 reactivator -6.5%, Eya2 phos inh -2.6%, USP2a block -0.9% and ClpP mod 1.78µM*.
CCOC(=O)CCNCc1ccc(F)cc1 was read as Mm-Cpn inhibitor -2.2%, a7 integrin act 20.6%, p53 reactivator 0.1%, Eya2 phos inh -2.8%, USP2a block -0.4% and ClpP mod 17.8µM*.
`O=C(CSc1nc2c([nH]c3ccccc32)c(=O)n1-c1ccc(F)cc1)N1CCc2ccccc21` gave ClpP mod -15.0%.
For O=C(CSc1nc2c([nH]c3ccccc32)c(=O)n1-c1ccc(F)cc1)Nc1ccc2c(c1)OCCO2 the results were ClpP mod 22.4µM*.
`COc1cccc(CCNC(=O)Cn2c(-c3cccs3)cc3ccccc32)c1` gave ClpP mod 4.4%.
CCOc1ccc(N(C(=O)CNC(=O)c2ccco2)C(C(=O)NC2CCCC2)c2cccnc2)cc1 (centres undefined) was read as Mm-Cpn inhibitor -0.4%, a7 integrin act 16.8%, p53 reactivator 2.5%, Eya2 phos inh -9.8% and USP2a block 1.4%.
For Cc1ccc(C)c(N2CCN(S(=O)(=O)c3ccc4oc(=O)c5ncn(C)c5c4c3)CC2)c1 the results were ClpP mod -3.2%.
`CC1=CC2=NC(=O)CC(C)(C(=O)N(CC(=O)NC(C)(C)C)C3CCCC3)N2C=C1` (centres undefined) gave Mm-Cpn inhibitor -2.2%, a7 integrin act -4.9%, p53 reactivator 1.3%, Eya2 phos inh -1.8%, USP2a block -1.6% and ClpP mod 31.6µM*.
`CC(=O)c1ccccc1NS(=O)(=O)c1cc2c(cc1C)NC(=O)CO2` gave ClpP mod -0.1%.
O=C1CC(C(=O)Nc2ccc(Cl)cc2[N+](=O)[O-])C2(CCCCC2)O1 (centres undefined) was read as Mm-Cpn inhibitor 0.9%, a7 integrin act 5.4%, p53 reactivator -16.1%, Eya2 phos inh 5.0%, USP2a block 4.4% and ClpP mod 28.2µM*.
For CC1CCc2c(sc(NC(=O)COC(=O)c3ccccc3NCc3ccco3)c2C#N)C1 (centres undefined) the results were Mm-Cpn inhibitor -28.6%, a7 integrin act 0.6%, p53 reactivator 7.9%, Eya2 phos inh -25.8%, USP2a block -2.8% and ClpP mod 12.6µM*.
`CC(OC(=O)c1ccccc1NCc1ccco1)C(=O)Nc1ncc(Cl)cc1Cl` (centres undefined) gave Mm-Cpn inhibitor -2.6%, a7 integrin act -1.8%, p53 reactivator 3.7%, Eya2 phos inh 1.9%, USP2a block -9.2% and ClpP mod 31.6µM*.
